Our source for the Potency values is PubChem BioAssay (Tox21).

Records with an inconclusive call do not appear. A call without a number means that no potency is given here. Calls of active or inactive are those of the source. Calls come from the whole dose curve.

The target of the first test is Acetylcholinesterase (Homo sapiens) (UniProt P22303). As to the kind of experiment: Acetylcholinesterase (AChE) small molecule antagonists: enzyme-based qHTS assay (AID 1347397). Note: nearly all actives have a fitted effect of over 55% in size. The settings on record: Potency: AChE enzyme activity inhibition; outcome: AChE enzyme activity inhibition; series mostly up to 115 µM. The procedure, abridged: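 Absorbance-based detection of thiocholine with DTNB served as the read-out. Recombinant human AChE was exposed to compound for 30 min at RT before a 10 min RT incubation with acetylthiocholine.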
Sequence of Acetylcholinesterase (Homo sapiens) (P22303 whole entry, looked up): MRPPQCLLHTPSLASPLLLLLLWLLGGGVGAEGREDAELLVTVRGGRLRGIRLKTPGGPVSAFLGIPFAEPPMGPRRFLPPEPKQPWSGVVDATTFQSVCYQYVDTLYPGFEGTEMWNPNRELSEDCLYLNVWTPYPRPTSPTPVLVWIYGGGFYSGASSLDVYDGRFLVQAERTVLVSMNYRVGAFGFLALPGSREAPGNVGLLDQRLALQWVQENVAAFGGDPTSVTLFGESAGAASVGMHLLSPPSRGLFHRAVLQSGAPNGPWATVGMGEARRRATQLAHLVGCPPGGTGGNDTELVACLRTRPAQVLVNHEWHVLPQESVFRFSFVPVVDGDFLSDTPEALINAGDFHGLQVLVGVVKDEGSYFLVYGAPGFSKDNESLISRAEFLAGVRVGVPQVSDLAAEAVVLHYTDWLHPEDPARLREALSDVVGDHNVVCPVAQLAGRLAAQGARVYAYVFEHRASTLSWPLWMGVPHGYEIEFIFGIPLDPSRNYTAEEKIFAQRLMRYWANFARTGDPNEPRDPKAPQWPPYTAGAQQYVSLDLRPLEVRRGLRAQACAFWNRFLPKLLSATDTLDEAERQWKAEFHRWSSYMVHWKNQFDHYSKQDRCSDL
On the technique in general: Quantitative high-throughput screening tests each substance at several concentrations.
Regarding `Cc1ccc(S(=O)(=O)N=C=O)cc1`, the Potency result was “inactive”. In the case of `CCC(=O)OCCC(C)CCC=C(C)C` (centres undefined), the Potency result was “inactive”. Take `c1ccc2nccnc2c1`: the Potency result was “inactive”.

On to `CC1(C)CCC[C@]2(C)[C@H]3CC(=O)O[C@]3(C)CC[C@@H]12`, for which the Potency result is “inactive”.

Another test has the same target. As to the kind of experiment: Acetylcholinesterase (AChE) small molecule antagonists: fluorescence cell-based qHTS assay (AID 1347398). Note: nearly all actives have a fitted effect of over 50% in size. The note with it: SH-SY5Y cells; Potency: AChE activity; outcome: AChE activity; series mostly up to 115 µM. The procedure, abridged: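 Fluorimetric cell-based assay: intact SH-SY5Y cells, 30 min compound preincubation at 37 C, acetylthiocholine substrate with thiol probe Thiolite Green, 40 min RT development, fluorescence 490/520 nm.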
In the case of `Nc1nc(N)c2nc(CNc3ccc(C(=O)N[C@@H](CCC(=O)O)C(=O)O)cc3)cnc2n1`, the Potency entry was “inactive”. Turning to `Cc1ccc(C(C)C)cc1`, the Potency result is “inactive”. Take `O=C(O)CSCC(=O)NC1CCSC1=O` (centres undefined): the Potency result is “inactive”.

On to `C[C@]12CCC(=O)C=C1CC[C@@H]1[C@@H]2[C@@H](O)C[C@@]2(C)[C@H]1CC[C@]2(O)C(=O)CO`, for which the Potency entry was “inactive”. Regarding `CN(C)CCC(c1ccccc1)c1ccccn1` (centres undefined), the Potency result was “inactive”. Regarding `CCCCCCCCCCCCC`, the Potency entry was “inactive”. `C=CC(=C)CCC=C(C)C`: the Potency entry was “inactive”.

In the case of `CCCOc1ccc2nc(NC(=O)OC)[nH]c2c1`, the Potency result was “inactive”. As for `Cc1cc(C)cc(O)c1`, the Potency result was “inactive”. Take `OC[C@H]1O[C@@H]2O[C@H]3[C@H](O)[C@@H](O)[C@@H](O[C@H]4[C@H](O)[C@@H](O)[C@@H](O[C@H]5[C@H](O)[C@@H](O)[C@@H](O[C@H]6[C@H](O)[C@@H](O)[C@@H](O[C@H]7[C@H](O)[C@@H](O)[C@@H](O[C@H]8[C@H](O)[C@@H](O)[C@@H](O[C@H]1[C@H](O)[C@H]2O)O[C@@H]8CO)O[C@@H]7CO)O[C@@H]6CO)O[C@@H]5CO)O[C@@H]4CO)O[C@@H]3CO`: the Potency result was “inactive”. Take `COc1ccc2c(c1)c(CC(=O)OCC(=O)O)c(C)n2C(=O)c1ccc(Cl)cc1`: the Potency entry is “inactive”. Take `Nc1ccc(S(=O)(=O)NCc2ccccc2)cc1`: the Potency entry is “inactive”. On the same count and under the same terms, the entry for `CCCCCCCCCCC(CO)CCCCCCCC` (centres undefined) is “inactive”; for `CCn1cc(C(=O)O)c(=O)c2cnc(N3CCNCC3)nc21` it is “inactive”; for `O=C(O)c1cn(C2CC2)c2cc(Cl)c(F)cc2c1=O` it is “inactive”. The same measure, in the same setting: the entry for `CCCCCCCCCCCCCBr` is “inactive”; for `CCOCCn1c(C2CCN(CCc3ccc(C(C)(C)C(=O)O)cc3)CC2)nc2ccccc21` it is “inactive”; for `CCOc1ccc2nc(S(N)(=O)=O)sc2c1` it is “inactive”. As to `Cc1ccc(Cl)cc1`, the Potency result was “inactive”. `OC/C=C/c1ccccc1`: the Potency entry is “inactive”. For `NC(CCC(=O)O)C(=O)O` (centres undefined), the Potency result was “inactive”. As for `Nc1ncn([C@@H]2O[C@H](CO)[C@@H](O)[C@H]2O)c(=O)n1`, the Potency entry is “inactive”.

For `COC(C)(OC)OC`, the Potency entry was “inactive”. Take `Cc1cc(C)c(S(=O)(=O)O)cc1N=Nc1cc(S(=O)(=O)O)c2ccccc2c1O`: the Potency entry is “inactive”.

As for `C[C@]12CCC(=O)C=C1C=C[C@@H]1[C@@H]2CC[C@@]2(C)[C@H]1CC[C@@]21CCC(=O)O1`, the Potency entry is “inactive”. Regarding `C=C(C)C(=O)OCCCCCCCCCCCCC`, the Potency result is “inactive”.

With `Brc1cc(Oc2cc(Br)c(Br)c(Br)c2Br)c(Br)c(Br)c1Br`, the Potency result is “inactive”.

On to `Nc1ccc(O)c(N)c1`, for which the Potency entry was “inactive”.

For the compound `CCCCC/C=C/CC(=O)OC`, the Potency entry was “inactive”. With `c1cnc2c(n1)CCCC2`, the Potency result is “inactive”. As to `CCCNC(C)C(=O)Nc1c(C)csc1C(=O)OC` (centres undefined), the Potency entry was “inactive”. On the same count and under the same terms, the entry for `c1ccc2ccccc2c1` is “inactive”; for `O=C1C(CCS(=O)c2ccccc2)C(=O)N(c2ccccc2)N1c1ccccc1` (centres undefined) it is “inactive”. For `OCc1ccc(Cl)cc1Cl`, the Potency entry is “inactive”. `Oc1ccccc1C=NCc1ccccc1`: the Potency entry was “inactive”. As to `CCOc1cccc(-n2cc(C(=O)N3CCN(c4cc(C(=O)O)c5ccccc5c4)CC3)nc2-c2ccc(C)cc2)c1`, the Potency result was “inactive”. For the compound `Cc1ccc(S(=O)(=O)N=C=O)cc1`, the Potency result is “inactive”. `CCC(=O)OCCC(C)CCC=C(C)C` (centres undefined): the Potency result is “inactive”.

On to `c1ccc2nccnc2c1`, for which the Potency entry is “inactive”. `CC1(C)CCC[C@]2(C)[C@H]3CC(=O)O[C@]3(C)CC[C@@H]12`: the Potency result was “inactive”.
